Screening data as filed in PubChem BioAssay.
Shown are actives, neighbours in structure and some others; about 3.6% of the full set was active somewhere.
Anthrax LF prot – inhibitors of Bacillus anthracis lethal factor protease; inhibition, % at 10 µM; 360,000 tested, 0.12% active; multiplex microsphere protease cleavage assay, LF; P15917; AID 588501; further: plate controls were buffer without enzyme for full effect and enzyme alone for no effect
Target sequence (P15917 whole entry, looked up): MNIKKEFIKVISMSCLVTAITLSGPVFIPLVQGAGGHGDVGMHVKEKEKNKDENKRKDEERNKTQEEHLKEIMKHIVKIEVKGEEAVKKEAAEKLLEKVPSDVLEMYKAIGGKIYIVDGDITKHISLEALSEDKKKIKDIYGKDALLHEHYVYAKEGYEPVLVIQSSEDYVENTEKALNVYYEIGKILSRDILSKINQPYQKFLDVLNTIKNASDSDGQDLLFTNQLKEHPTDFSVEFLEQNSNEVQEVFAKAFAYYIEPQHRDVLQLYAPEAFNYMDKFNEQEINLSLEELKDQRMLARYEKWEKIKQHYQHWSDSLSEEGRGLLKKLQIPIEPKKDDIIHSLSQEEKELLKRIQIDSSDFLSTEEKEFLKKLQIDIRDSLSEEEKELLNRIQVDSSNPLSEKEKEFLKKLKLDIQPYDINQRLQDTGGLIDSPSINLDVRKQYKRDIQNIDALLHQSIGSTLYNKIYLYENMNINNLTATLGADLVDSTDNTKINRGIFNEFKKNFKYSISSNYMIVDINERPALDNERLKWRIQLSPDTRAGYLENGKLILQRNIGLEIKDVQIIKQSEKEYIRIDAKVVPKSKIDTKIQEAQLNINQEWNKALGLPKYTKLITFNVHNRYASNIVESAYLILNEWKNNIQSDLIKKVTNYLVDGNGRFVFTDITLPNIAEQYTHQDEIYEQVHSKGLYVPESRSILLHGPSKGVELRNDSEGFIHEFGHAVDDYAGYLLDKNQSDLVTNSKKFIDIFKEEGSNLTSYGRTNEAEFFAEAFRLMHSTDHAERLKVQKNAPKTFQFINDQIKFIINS
Autofluor counter – counter-screen for toxin protease inhibitors: compound fluorescence; 360,000 tested, 3.1% active; compound autofluorescence counterscreen, microsphere flow cytometry; active compounds read high; fluorescence intensity (concentration not given with the values); in the data active means fluorescence intensity above about 16000; inconclusive means no clear call, values can overlap the other calls
BoNT-A LC inh2 – BoNT A light chain protease inhibition; 360,000 tested, 0.17% active; multiplex microsphere protease substrate cleavage, flow cytometry; inhibition, % at 10 µM; further: plate controls were buffer without enzyme for full effect and enzyme alone for no effect
BoNT-F LC inh – BoNT F light chain protease inhibition | Multiplex microsphere protease cleavage assay, flow cytometry | inhibition, % at 10 µM | 360,000 tested, 0.22% active; in the data active means inhibition above about 35%, passing the limit was not always enough; inconclusive means no clear call, values can overlap the other calls; further: plate controls were buffer without enzyme for full effect and enzyme alone for no effect
BJeLR lethal – BJeLR cell viability loss; BJeLR (HRASV12) viability, CellTiter-Glo ATP luminescence, 48 h; inhibition, % (test concentration not listed); 300,000 tested, 0.17% active; in the data active means inhibition above about 50%; inconclusive means no clear call, values can overlap the other calls
SARS 3CLpro inh – SARS-CoV 3CLpro protease inhibition; recombinant SARS-CoV 3CLpro, quenched FRET peptide cleavage; inhibition, % at 6 µM; 290,000 tested, 0.14% active; AID 1706; in the data active means inhibition above about 12%
BoNT-A LC CP1 – blocks botulinum neurotoxin A light chain protease; shares compounds with BoNT-F LC inh; multiplex microsphere protease assay, flow cytometry; 720 tested, 3% active; inhibition, % at 10 µM; in the data active means inhibition above about 32%
BoNTF LC inh 1 – inhibitors of Botulinum neurotoxin F light chain protease; shares compounds with BoNT-F LC inh; inhibition, % at 10 µM; AID 602140; multiplex microsphere protease cleavage assay, flow cytometry; 720 tested, under 10 active; call rule not given here
LF protease CP1 – blocks anthrax lethal factor protease | shares compounds with BoNT-F LC inh | 720 tested, under 10 active | inhibition, % at 10 µM | multiplex microsphere protease cleavage assay, LF | AID 602142; call rule not given here
* hit, by the source's call; ? = inconclusive; · = not tested or not shown. Unless noted, no stated cut-off is given here; in the data, active means inhibition above about 30%; inconclusive means no clear call, values can overlap the other calls; inactive means below that.

SMILES	Anthrax LF prot	Autofluor counter	BoNT-A LC inh2	BoNT-F LC inh	BJeLR lethal	SARS 3CLpro inh	BoNT-A LC CP1	BoNTF LC inh 1	LF protease CP1
CC1=C(C(N)=O)C(c2ccccc2[N+](=O)[O-])n2ncnc2N1 (stereo not given)	-4	3135	-2	-1	3	-1	·	·	·
O=C(Nc1cccnc1Cl)c1cccc(F)c1	·	·	·	·	10	7	·	·	·
Cc1cccc(NC(=O)CN(C)S(=O)(=O)c2ccc(Cl)cc2)n1	-3	9907	-1	-5	-3	-1	·	·	·
Cc1cnc(NC(=O)c2ccc(-c3nc4ccccc4s3)o2)s1	25	3621	34*	0	-6	0	4	-12	2
COc1ccc(S(=O)(=O)N2CCN(Cc3ccc(OC)c(OC)c3)CC2)cc1	42*	3690	-6	?	10	7	-2	-2	-2
CC(C)[C@H](NC(=O)N1CC(=O)Nc2ccccc21)C(=O)N1CCC(C(=O)O)CC1	0	5193	0	0	4	-3	·	·	·
Cc1nc2ccc(NC(=O)COc3cccc(F)c3)cc2s1	-3	4736	5	38*	0	2	2	-1	0
CCOC(=O)c1nnn(-c2nonc2N)c1CSc1ccc(C)cc1	-2	4636	-1	-18	-2	1	·	·	·
CCNc1nc(NCC)n2c(SCC(=O)Nc3ccc(C)c(C)c3)nnc2n1	1	?	16	37*	-2	·	-1	-3	0
Cc1noc(/C=C/N(C)C)c1S(=O)(=O)N(C)Cc1ccc(F)cc1	0	4909	1	0	3	3	·	·	·
COc1cccc2c1OC1(C)CC2NC(=O)N1c1cccc(C(=O)N2CCN(c3ccccc3)CC2)c1 (stereo not given)	1	2080	0	-4	-6	5	·	·	·
O=C(CN1CCOCC1)Nc1ccc(Cl)cn1	32*	?	1	22	15	-2	1	-1	2
O=S(=O)(NCC(c1ccco1)N1CCOCC1)c1ccc(Cl)cc1 (stereo not given)	-1	10290	-2	-6	5	0	·	·	·
CCOC(=O)c1cnc2c(C(=O)OCC)cnn2c1N	31*	4174	1	?	2	1	1	0	3
C=CCOc1c(OC)cc(Cl)cc1C1NC(=O)NC(C)=C1C(C)=O (stereo not given)	1	4439	0	-29	0	7	·	·	·
CCCn1c2ccccc2c2nc3ccccc3nc21	31*	4676	57*	-6	14	-5	12	4	9
COC(=O)C1=C(C)NC(=S)NC1c1ccc(-c2cccc(Cl)c2)o1 (stereo not given)	2	9437	0	3	-9	4	·	·	·
CCN(CC)C(=O)C1CCCN(C/C(C)=C/c2ccccc2)C1 (stereo not given)	-4	8692	-1	-8	-4	-4	·	·	·
NC(=O)[C@@H]1CCCN1Cc1nc(-c2cccs2)no1	-2	3171	0	0	-6	2	·	·	·
CCc1ccccc1N1CSC2=C(C#N)C(c3cc(OC)c(OC)cc3OC)CC(=O)N2C1 (stereo not given)	-1	5398	3	10	5	5	·	·	·
Cc1nc(C)c(-c2ccn(C(=O)NC(C)C)n2)s1	3	3164	1	38*	-6	-4	2	-2	3
Cc1ccc(OCCCC(=O)Nc2ccc(S(N)(=O)=O)cc2)cc1	-4	4147	5	41*	4	3	0	-2	-3
O=C(CSc1ncnc2c1oc1ccccc12)NCc1ccco1	-18	12269	-9	-24	-9	0	·	·	·
O=C(O)c1ccc(NS(=O)(=O)c2cccc(C(=O)Nc3ccc(Br)cc3)c2)cc1	31*	4139	-2	?	-14	6	-1	0	1
Cc1ccc(C(=O)Nc2scc(-c3ccccc3)c2C(=O)O)cc1	11	3585	5	36*	-10	·	0	-4	6
SMILES	Anthrax LF prot	Autofluor counter	BoNT-A LC inh2	BoNT-F LC inh	BJeLR lethal	SARS 3CLpro inh	BoNT-A LC CP1	BoNTF LC inh 1	LF protease CP1
CCOC(=O)CCCCC(=O)c1[nH]c(=O)[nH]c1CSc1nc2ccccc2[nH]1	0	7134	5	36*	-6	-6	0	-6	-3
Cn1cc(C(=O)NCc2ccc(Cl)cc2)c(=O)c2cc(S(=O)(=O)N3CCOCC3)ccc21	-5	6139	-2	-5	3	-9	·	·	·
COC(=O)CNC(c1ccccc1Cl)c1cc(Br)ccc1NS(=O)(=O)c1ccc(C)cc1 (stereo not given)	-3	10538	-1	2	1	-1	·	·	·
COc1ccc(C(CC(=O)Nc2cc(C)ccn2)N2Cc3ccccc3C2=O)cc1 (stereo not given)	6	3901	6	110*	3	-1	1	0	-2
COC1=C(N)C(=O)c2nc(-c3nc(C(=O)O)c(C)c(-c4ccc(OC)c(OC)c4O)c3N)ccc2C1=O	·	·	·	·	·	0	·	·	·
OC(CNCc1ccccc1F)COc1cccc2ccccc12 (stereo not given)	6	3445	2	35*	-2	-1	1	-8	0
CCOC(=O)CCCCC(=O)c1[nH]c(=O)[nH]c1CN1CCOCC1	4	5310	10	59*	12	-2	-1	-3	-1
COc1ccc(-c2noc(C3CCCN(C(=O)c4c(F)cccc4F)C3)n2)cc1OC (stereo not given)	-3	3255	5	-12	-5	-3	·	·	·
NC(=O)c1cccc(CS(=O)(=O)c2ccc(Cl)cc2)c1	2	4410	1	8	6	-7	·	·	·
O=C(Oc1nsnc1N1CCOCC1)c1ccccc1	-3	11236	0	-5	7	-3	·	·	·
COc1ccc(Cn2nnnc2C(c2cc3cc(C)ccc3[nH]c2=O)N2CCOCC2)cc1 (stereo not given)	0	22468*	0	1	-2	-2	0	-6	1
CC(=O)c1cccc(NC(=O)CSc2nnnn2C2CCCC2)c1	11	3142	0	-7	-24	2	·	·	·
CCOC(=O)CCCCC(=O)c1[nH]c(=O)[nH]c1CSc1nc(C)cc(=O)[nH]1	4	6552	8	47*	8	-1	1	4	-2
Cc1cc(C)nc(N/C(=N\S(=O)(=O)Cc2ccccc2)Nc2ccc(F)c(Cl)c2)n1	2	2944	-1	-8	-6	-3	·	·	·
CCOC(=O)CSc1nc2sc3c(c2c(=O)n1-c1ccc(OC)cc1)CCN(C)C3	3	4383	42*	?	1	-1	2	-4	-3
Cc1cc2ccccc2n1CCNC(=O)c1ccccc1	?	1420	?	?	-6	1	24	-6	17
CCCn1nc(CC(=O)O)c2ccccc2c1=O	0	2754	0	5	-1	-1	·	·	·
